Assay results published in PubChem BioAssay AID1508602 (The Scripps Research Institute Molecular Screening Center, 2020).
Out of some 650,000 compounds screened, about 6,800 (1%) were called active. This excerpt belongs to a sample that is enriched for actives. Values without a mark were called inactive. Rule as the data show it: active = activation above about 4.9%; inactive = the rest.

Biological target: G-protein coupled receptor 151 (Homo sapiens) (UniProt Q8TDV0)
Assay: activates the human receptor GPR151, primary screen, cell-based, PathHunter beta-arrestin, luminescence (AID 1508602);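 also: 0% = median of compound wells and 100% = cells with positive control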
Details: PathHunter beta-arrestin GPR151 cells, at 11.2 µM, stronger effect = higher value

G-protein coupled receptor 151 (Homo sapiens), sequence (Q8TDV0 whole entry, looked up): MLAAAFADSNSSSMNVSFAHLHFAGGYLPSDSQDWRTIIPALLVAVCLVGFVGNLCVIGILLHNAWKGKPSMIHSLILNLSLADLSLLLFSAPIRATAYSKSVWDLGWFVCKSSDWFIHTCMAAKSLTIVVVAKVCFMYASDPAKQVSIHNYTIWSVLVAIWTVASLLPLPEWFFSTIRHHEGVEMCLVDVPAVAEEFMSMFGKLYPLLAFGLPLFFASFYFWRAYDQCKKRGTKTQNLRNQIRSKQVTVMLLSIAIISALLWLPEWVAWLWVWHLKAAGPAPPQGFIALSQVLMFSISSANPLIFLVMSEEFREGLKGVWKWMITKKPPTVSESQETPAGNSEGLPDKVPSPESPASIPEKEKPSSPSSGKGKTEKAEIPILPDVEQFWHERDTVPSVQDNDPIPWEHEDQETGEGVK

Compound | activation
O=C(Nc1cccc(NC(=O)c2cccc(Cl)c2Cl)c1)c1ccco1 | -0.952%
CC(C)CC(C(=O)Nc1ccc(Cl)cc1)N1C(=O)c2ccccc2C1=O (stereo not drawn) | -0.915%
CN(Cc1cccc(C(F)(F)F)c1)C(=O)CC1C(=O)NCCN1Cc1ccccc1 (stereo not drawn) | -0.0176%
Brc1cccc(-c2cnc3ccc(NC4CCOCC4)nn23)c1 | -0.245%
COc1ccc(Cl)cc1/C=N/NC(=O)CNc1ccc(C)cc1 | 0.958%
O=C(CCn1cnc2c(cnn2-c2ccc(F)cc2)c1=O)NCCC1=CCCCC1 | 7.05% (active)
O=C(NCc1nnc(SCC(=O)N2N=C(c3cccs3)CC2c2ccc(F)cc2)n1Cc1ccccc1)c1cccc(F)c1 (stereo not drawn) | 5.02% (active)
O=C(CSc1nnnn1-c1ccc(F)cc1)N1CCc2ccccc21 | -1.53%
CCOc1ccc(C2=C(C(=O)CC)Sc3nnc(CC)n3N2C(=O)CC)cc1 | -0.342%
CCN(CC)CCCNCC(=O)Nc1ncc(C)s1 | -1.43%
CC(=O)c1ccc(-c2cnc3[nH]c(=O)n(C4CCCCC4)c3n2)s1 | -0.0776%
CC(C)(C)NC(=O)Cc1coc2ccc3ccccc3c12 | 5.9% (active)
O=C(COc1ccc(S(=O)(=O)NCCc2ccccc2)cc1)NC1CC1 | 5.83% (active)
CC(=O)C1=C(O)C(=O)N(CC#N)C1c1ccc(F)cc1 (stereo not drawn) | -0.438%
CCOc1ccc(NS(=O)(=O)c2ccc(Cl)cc2)cc1 | 2.4%
CCc1cc(C(=O)N2CCCCC2C)cs1 (stereo not drawn) | 1.3%
CCN(CC)C(=O)C1CCCN(c2nc(NCc3cccc(C(F)(F)F)c3)c3cc(OC)c(OC)cc3n2)C1 (stereo not drawn) | -0.297%
CCc1ccc(-n2c(C)c(C)n3c4c(=O)n(CC)c(=O)n(C)c4nc23)cc1 | 5.92% (active)
COc1ccc(OC)c(C2=NOC(C(=O)Nc3cccc(O)c3)C2)c1 (stereo not drawn) | 1.6%
C=CCN(c1ccc(C(=O)Nc2cc(C)cc(C)c2)cc1)S(C)(=O)=O | -0.236%
O=C(N/N=C\c1ccccc1Cl)c1ccccn1 | -5.29%
Cc1ccc(NC(=O)CSc2nnc3sc4ccccc4n23)cc1 | -0.639%
CCNC(=O)n1cc(-c2ccnc3ccccc23)c(-c2ccncc2)n1 | -0.919%
COc1cc(NC(=O)C2CC(c3ccccc3O)=NO2)c(OC)cc1Cl (stereo not drawn) | 5.74% (active)

Compound | activation
CCCn1c(=O)c2c(nc3n(-c4ccc(C)cc4)c(C)c(C)n23)n(C)c1=O | 3.26%
Cc1cccc(C)c1OCC(=O)OCCNC(=O)c1cccnc1 | 2.35%
N#CCCN1c2ccccc2Sc2ccc(C(F)(F)F)cc21 | 1.1%
Cc1cc(C)nc(SCC(=O)N/N=C/c2ccc(Cl)cc2Cl)n1 | 0.39%
CC(=O)Nc1nc(C)c(-c2csc(Nc3ccc(C)cc3)n2)s1 | 0.136%
COc1ccc(NC(=O)CCC(=O)N/N=C/c2cc(Cl)ccc2O)cc1 | -1.64%
COc1ccc([N+](=O)[O-])cc1NC(=O)C1CC(Cl)=CCC1C(=O)O (stereo not drawn) | 6.77% (active)
COCCCNCc1c(C(=O)O)n(Cc2ccccc2F)c2cc(OC)ccc12 | 1.64%
CCOC(=O)c1cnc2c(C)c(Cl)ccc2c1Nc1cccc(C)c1 | 1.7%
CCN1C(=O)C(=Cc2ccc(N3CCCC3)cc2C)C(=O)N(CC)C1=S | 2.62%
Cc1c(N=C(Nc2ccccc2)Nc2ccccc2)c(=O)n(-c2ccccc2)n1C | -0.384%
O=C(Cc1ccccc1)NCc1nnc2n1CCN(Cc1ccc(F)cc1)CC2 | -0.584%
O=C(NC1CC1)c1ccc(-c2cccc(C(=O)NCc3ccccc3)n2)cc1 | -1.55%
COc1ccc(NC(=O)C2CCCN2C(=O)Nc2ccccc2)cc1 (stereo not drawn) | 2.01%
CC(C)(C)c1ccc(S(=O)CC(O)CSc2nc(-c3cccs3)cc(-c3ccccc3)c2C#N)cc1 (stereo not drawn) | 0.807%
Cc1ccccc1-n1c(C)cn2c3c(=O)n(CC(N)=O)c(=O)n(C)c3nc12 | 0.26%
CCCOc1ccc([N+](=O)[O-])cc1C1NC(=S)NC(C)=C1C(=O)OC (stereo not drawn) | -1.65%
C=CCn1c2ccccc2c2nnc(SCc3[nH]c(=O)[nH]c3C(=O)CCCCC(=O)OCC)nc21 | 9.28% (active)
COc1cc(C2C3=C(CC(C)(C)CC3=O)Nc3ccc4ncccc4c32)ccc1OC(C)=O (stereo not drawn) | -0.317%
COc1ccc(C(=O)c2snc(Nc3ccccc3)c2N)cc1 | 0.834%
COc1ccc(C2CC(c3ccccc3)n3ncnc3N2)cc1 (stereo not drawn) | -0.25%
COc1cccc(/C=C2\C(=O)NC(=O)N(c3ccccc3Cl)C2=O)c1 | 1.26%
O=C(O)COc1ccc(N2C(=O)C(=O)/C(=C(\O)c3ccccc3)C2c2ccc(Cl)cc2Cl)cc1 (stereo not drawn) | 6.19% (active)
Cc1ccc(Nc2nc(-c3ccccn3)cs2)cc1C | 11.2% (active)

Compound | activation
Cn1cnnc1Sc1nc2c(c(=O)n(C)c(=O)n2C)n1Cc1ccc(F)cc1 | -1.79%
Cc1cnc(Nc2ccc(N3CCOCC3)cc2)nc1NCc1cccc(C(F)(F)F)c1 | 6.5% (active)
COc1cc(-c2cncc(-c3cccc(C(=O)NCCN(C)C)c3)n2)cc(OC)c1OC | -0.823%
Cc1ccc(C(C)C)c(OCCNC(=O)c2cccs2)c1 | 0.446%
COc1ccc(CN2CCOc3ccc(C(C)(O)CN(C)C)cc3C2)c(Cl)c1OC (stereo not drawn) | -0.16%
O=C(c1cc(COc2ccc3ncccc3c2)on1)N1C[C@@H]2CCC[C@H]1C2 | 0.767%
COc1cc([N+](=O)[O-])ccc1NC(=S)NCc1cc(C)n(C)n1 | 6.53% (active)
Cc1ccc(-c2noc(CNC(=O)c3cc(C)ccc3C)n2)cc1 | 0.749%
CCCc1cc(=O)[nH]c(Nc2cccc(O)c2)n1 | 0.777%
Cc1[nH]c2ccccc2c1C(=O)CN1CCN(c2ccccc2)CC1 | -0.808%
C=CSC1=C(C#N)C(c2cccc3ccccc23)CC(=O)N1 (stereo not drawn) | 0.0614%
CCOCCc1nnc(NC(=O)CC(C)(C)C)s1 | -0.508%
CN(Cc1ccno1)C(=O)CC1C(=O)NCCN1Cc1ccoc1 (stereo not drawn) | 1.36%
CCOC(=O)NCCCN1CCN(c2ccccc2)CC1 | 1.63%
O=C1c2ccccc2C(=O)C1(Nc1ccc(-c2ccccc2)cc1)c1ccccc1 | 0.902%
Cn1ncc2c(NNC(=O)Cc3cccc4ccccc34)ncnc21 | 6.03% (active)
Cc1ccc2nc3c(cc(C(=O)NC4CCCCC4)c(=N)n3C(C)C)c(=O)n2c1 | 0.735%
Cc1ccc(S(=O)(=O)N2CCN(Cc3ccc(F)cc3)CC2)cc1 | -0.354%
Cc1ccc(CNC(=O)CN2C(=O)C3C4C=CC(C4)C3C2=O)o1 (stereo not drawn) | 0.668%
CSc1ncc(C(=O)Nc2ccc(F)cc2C)c(C)n1 | -0.309%
CC(=O)c1c(C)[nH]c(C(=O)N2CCN(c3ccc(Cl)cc3)CC2)c1C | 5.19% (active)
COc1ccccc1N=Cc1cccc(O)c1O | -0.891%
CCOc1ccc(NC(=O)N(CC(C)C)CC(C)C)cc1 | -1.58%
O=C(c1ccc(N2CCC(NCc3cccc(F)c3F)CC2)cc1)N1CCCC(CO)C1 (stereo not drawn) | 0.257%

Compound | activation
S=C(S)NCCc1c[nH]c2ccccc12 | -0.43%
O=C(N1CCCCCC1)C12CC3CC(CC(C3)C1)C2 | 0.202%
CCOc1ccc(NC(=O)CSC2=C(C#N)C(c3ccc(Cl)cc3Cl)CC(=O)N2)cc1 (stereo not drawn) | -1.43%
O=C(Cn1nc(-c2ccc3c(c2)OCCO3)ccc1=O)Nc1cccc(C(=O)NC2CC2)c1 | 0.799%
C/C(=N/N1CCN(Cc2ccc(C)cc2C)CC1)c1ccc([N+](=O)[O-])cc1 | 9.21% (active)
Nc1cc(Cl)ccc1C(=O)OCC(=O)Nc1ccc(N2CCCCC2)cc1 | 2.3%
Cc1ccc(S(=O)(=O)c2nnn3c2nc(NCc2ccco2)c2ccccc23)cc1 | -0.413%
CCOc1cccc(CN2CCOc3ccc(CN4CCNC(=O)C4CC)cc3C2)c1 (stereo not drawn) | -1.24%
COc1ccccc1C1C(C#N)=C(N)Oc2n[nH]c(-c3ccc4ccccc4c3)c21 (stereo not drawn) | -0.23%
O=[N+]([O-])c1ccccc1S(=O)(=O)NCCSCc1ccc(Cl)cc1 | -0.348%
CCOc1ccccc1OCCCNCc1ccccc1 | 0.0114%
COC(=O)C1=CN(Cc2ccc(Cl)cc2)C=C(C(=O)OC)C1c1cc(OC)c(O)c(OC)c1 | 8.56% (active)
O=CN1CCN(CCC(=O)Nc2ccccc2)CC1 | 5.13% (active)
CCN1C(=O)S/C(=C/c2cccc(C(F)(F)F)c2)C1=O | 1.18%
CC1CCN(C(=O)C(NS(=O)(=O)c2ccc3c(c2)oc(=O)n3C)C(C)C)CC1 (stereo not drawn) | 7.77% (active)
O=C(CC1=CCCCC1)NCC1Cc2cc(F)cc(-c3cncnc3)c2O1 (stereo not drawn) | -1.03%
O=C1CN(CC(=O)Nc2c(Cl)cc(Cl)cc2Cl)CCN1 | 0.357%
COc1cccc(N(CC(=O)NCCSc2ccccn2)S(C)(=O)=O)c1 | 1.03%
CCOC(=O)c1c(NC(=O)c2cc(S(N)(=O)=O)c(Cl)cc2Cl)sc2c1CCC(C)C2 (stereo not drawn) | 0.0074%
C=CCOc1ccc(/C=C2\C(=O)N(c3ccc([N+](=O)[O-])cc3)N=C2c2ccccc2)cc1 | -2.33%
CCC(=O)Nc1c(C(=O)Nc2ccccc2)oc2ccccc12 | -0.454%
